# Experimental data: the supplement of paper PMC5499739
# In all, about 16,000 sequences were measured (“Z-score”: median about -0.37, highest 2% from about 3.1 on). The entries come from a sample that favours the highest values as a whole.
# Tested on: RBM10 RRM1-ZnF-RRM2 (GST-tagged construct)
# Experiment: RNAcompete 7-mer binding Z-score; higher = stronger binding preference
# Method: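 RNAcompete: 20 pmol GST-tagged RBM10 RNA-binding constructs were incubated with a designed RNA pool of about 241,000 sequences up to 41 nt (1.5 nmol) on glutathione beads for 30 min at 4 °C and washed. Bound RNAs were identified by microarray hybridisation. Each RNA 7-mer is scored by a one-sided Z-score of its enrichment, computed over probes that contain the 7-mer within longer pool sequences.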
row,Sequence,RNAcompete 7-mer binding Z-score
1,GGUGGAA,3.71
2,GGGUAAG,3.97
3,UGGUUGA,1.31
4,GCGGGAU,2.38
5,GGCAACU,0.0532
6,AGGUGGG,3.44
7,CCAUUGG,-0.53
8,GGGGUAC,2.82
9,CGCGGGG,2.32
10,UACCGAA,-0.428
11,CGCACCC,-0.748
12,CCGUCGC,-0.752
13,ACGGUAC,0.472
14,GGGGUAU,2.98
15,ACGUAAU,-0.417
16,CGAGGCU,0.217
17,UCUUGCG,-0.664
18,CCAGGGG,1.43
19,CGAUCUG,-0.795
20,ACGAUAC,-0.413
21,AUCUCGC,-0.894
22,CUAGUGC,-0.486
23,UUCGGCU,-0.61

row,Sequence,RNAcompete 7-mer binding Z-score
1,AAGUGUC,-0.322
2,AGGGGAA,3.56
3,AUAGGAG,2.27
4,GUAGUCU,-0.256
5,GUGGCGG,3.22
6,UUUGGAU,-0.125
7,UGCCACC,-0.759
8,GGGGUUC,1.83
9,UGUGACC,-0.176
10,UGUUUUU,-0.46
11,GUCAGGG,1.81
12,GAGCGGU,1.51
13,GAUGGGU,3.01
14,GGGUAGC,2.69
15,UAUCAAU,-0.46
16,CGGCACA,0.133
17,AUGGGUU,2.86
18,GGUAAAG,3.35
19,GGCGGGG,3.64
20,ACAGGGA,3.47
21,UGGAACG,1.92
22,CGGGGAG,2.54
23,CAUGGGU,2.58

row,Sequence,RNAcompete 7-mer binding Z-score
1,GGGGAUU,2.36
2,GUCCGUA,-0.471
3,CUAGGAG,0.534
4,AAGCGGU,1.03
5,ACUUGGU,-0.267
6,UACCCCU,-0.65
7,UGAGCAU,-0.0634
8,AAGAAGA,1.03
9,AAGAUGU,0.13
10,GGAUGGU,3.73
11,UGUGGCC,0.0459
12,AAAGGGU,4.71
13,AGGUUAC,0.538
14,UGGUUAG,1.94
15,GUGGAAA,2.46
16,GAAGGAC,2.8
17,CCGAUUG,-0.606
18,CAUUCUC,-0.857
19,GUAGGGC,2.85
20,AGUGGAC,1.44
21,GGAGCGG,4.19
22,CGGUGUA,0.873
23,UGGGAAU,2.42

row,Sequence,RNAcompete 7-mer binding Z-score
1,UCACAAG,-0.256
2,GGGUAUG,3.69
3,GCCAAAC,-0.573
4,AGUGGAA,3.21
5,GUGAGGG,4
6,GAUAGGG,4.38
7,UUGUGUG,0.0604
8,CCCUCAG,-0.81
9,GUGGCCA,0.403
10,AGCAUUU,-0.726
11,GAGGAUG,2.57
12,GCAGGGU,3.35
13,UGGUGGU,2.37
14,GGUGAGA,2.68
15,UGGGUAG,3.34
16,UUAGCGC,-0.617
17,AGGGAAG,4.36
18,GGUAUGA,1.89
19,UCGGUUG,0.286
20,GUGGGGA,4.25
21,GAUAUGG,3.32
22,GAAUGGG,4.77
23,CCGCAUA,-0.817

row,Sequence,RNAcompete 7-mer binding Z-score
1,AACCUAA,-0.734
2,GGGGUAG,4.58
3,CGGGAAG,2.07
4,UCAGUCA,-0.493
5,GUAGUGA,1.1
6,GAUCGCU,-0.697
7,AGGAAGG,4.46
8,GAUGAGG,3.6
9,UGGGGAA,3.58
10,AAUAGGU,1.27
11,AUAAGUU,-0.249
12,GUCAGAG,0.406
13,AGCAGGU,1.74
14,AGGGCUA,1.17
15,AUUACAC,-0.537
16,AAGGUAG,3.82
17,GCUCGCA,-0.373
18,GGCGGCA,1.12
19,CGUGAGG,1.73
20,UCGAAAG,-0.00148
21,CAAUGGU,1.25
22,GGAGGAG,2.84
23,GCCACUU,-0.992

row,Sequence,RNAcompete 7-mer binding Z-score
1,GCACGCG,-0.0598
2,CGUGGGU,2.43
3,GGCAUGA,0.876
4,GGUGGGU,3.47
5,GCGGGGC,2.5
6,GAGACCG,-0.0452
7,UUACAUU,-0.686
8,GGGAAGA,3.65
9,GGUGUGG,3.86
10,ACCAGGU,0.399
11,AAGGAAG,4.04
12,CUUUCGC,-0.967
13,GUAGGUG,3.25
14,UAGGAAA,1.6
15,UGGGAGG,4.58
16,GCAUCGA,-0.22
17,GGAGUCA,1.05
18,CCCAGCU,-0.657
19,AACGGGA,3.38
20,AUAGGGG,4.15
21,CGUCUUU,-0.613
22,GGGAAAA,3.43
23,UACACAU,-0.5

row,Sequence,RNAcompete 7-mer binding Z-score
1,GGGAAGU,2.76
2,AGAACGG,1.84
3,AUCGGUG,0.691
4,CUGGGAU,0.964
5,CAUAGGG,2.13
6,GAAGGUG,4.37
7,GGGAUGU,2.88
8,AAGCUCA,-0.635
9,AACCAGU,-0.235
10,GAUGAAC,0.385
11,AGAAGAA,1
12,UUGCGGU,-0.0161
13,CAUCCCA,-0.486
14,AAGGGUU,3.94
15,GAGUAGA,1.4
16,AGAGACC,-0.774
17,CAUUUGC,-1.04
18,UUGGGAA,1.92
19,UCUGUGG,0.199
20,GGAAGGC,3.04
21,AACACGU,-0.3
22,UUGCUGA,-0.486
23,ACUGGGG,1.58

row,Sequence,RNAcompete 7-mer binding Z-score
1,GGGCCCA,-0.151
2,UGCGCAG,0.0677
3,GUGGGGG,4.18
4,UUAAGGA,0.982
5,GGGCGAC,1.94
6,AUAUAAU,-0.366
7,GAGGGGC,2.44
8,AGAGCGA,0.581
9,AUUCGGA,0.243
10,AUCCCUC,-0.759
11,AAAUGGC,1.42
12,UGGUAGA,1.89
13,UAGAGGU,1.68
14,AAGAAGG,3.81
15,UACGGGU,2.02
16,UGGGACG,2.27
17,UCGGGAA,1.4
18,AUUAAUA,-0.544
19,GUCGAGG,1.9
20,UAAGGGG,3.11
21,CCUACGG,-0.446
22,UGUAACU,-0.358
